{"source": "ChEMBL document CHEMBL3988442", "about": "“University of Dundee, Small-Polar-MMV Screening Library” (2021)", "note": "The whole screen tested about 53,000 compounds, of which about 900 (1.7%) showed an effect of 50% or more. What follows is part of a selection rich in strong results, with near analogues and random picks from the rest.", "data": [{"system": "Mycobacterium tuberculosis", "assay": "Cornell - Phenotypic assay to identify agents that inhibit growth of Mycobacterium tuberculosis", "type": "functional", "set-up": "scale not given: direction of the effect not stated beside the values", "details": "10 mM as filed; unlikely as a test dose", "units": {"Percent Effect": "%"}, "values": [{"smiles": "Cc1ccsc1CN(CCN(C)C)Cc1ccccn1", "Percent Effect": 3.624}, {"smiles": "CN1CCC(c2cc(CCO)ncn2)C1", "note": "(stereo not given)", "Percent Effect": -9.182}, {"smiles": "COc1ccccc1C(=O)N1CCC(Nc2ccc(C)nn2)CC1", "Percent Effect": 2.292}, {"smiles": "CN1CC[C@]2(CN(CC3CC3)C[C@H]2c2ccccc2)C1=O", "Percent Effect": -29.63}, {"smiles": "COCCn1ccc(=O)c(OCC(=O)Nc2cccc(OC)c2)c1C", "Percent Effect": -5.179}, {"smiles": "CCn1nc(C)c2ncnc(N(C)C)c21", "Percent Effect": -48.95}, {"smiles": "Cc1ccc(OCc2nc(CNCCn3cccn3)cs2)cc1", "Percent Effect": 44.09}, {"smiles": "CC(C)COC(=O)N1CCCN(C(C)c2nc(C(C)C)no2)CC1", "note": "(stereo not given)", "Percent Effect": 10.17}, {"smiles": "CCN1CCc2cc(-c3cncn3CCNC3CCS(=O)(=O)C3)ccc21.Cl", "note": "(stereo not given)", "Percent Effect": 12.29}, {"smiles": "CCOc1cccc2c1OCC(=O)N(c1ccc3c(c1)OCO3)C2", "Percent Effect": -8.978}, {"smiles": "O=C1C(Sc2nnnn2C2CC2)CCN1c1ccccc1F", "note": "(stereo not given)", "Percent Effect": -21.88}, {"smiles": "CS(=O)(=O)N1CCCC(C(=O)Nc2cnn(Cc3ccc(Cl)cc3)c2)C1", "note": "(stereo not given)", "Percent Effect": 6.456}, {"smiles": "Cc1ccc(NC2CCN(C(=O)Cc3cccs3)CC2)nn1", "Percent Effect": -3.843}, {"smiles": "Cc1cnn(CC2CCCN2CCCc2nc3ccccc3o2)c1", "note": "(stereo not given)", "Percent Effect": 32.71}, {"smiles": "CCOCC(=O)N1CCc2nc(C)nc(NC(C)C)c2CC1", "Percent Effect": -12.05}, {"smiles": "FC(F)(F)c1cc(C2CCCN(c3cnccn3)C2)n2ccnc2n1", "note": "(stereo not given)", "Percent Effect": 5.193}, {"smiles": "CNC(=O)C1CCN(C(=O)NCc2ccc(-c3ccn[nH]3)cc2)CC1", "Percent Effect": -24.99}, {"smiles": "CS(=O)(=O)N1CCC(OCCCc2ccccc2)C1", "note": "(stereo not given)", "Percent Effect": 18.05}, {"smiles": "CN(C)c1cccc(CNC(=O)Nc2ccc3[nH]nnc3c2)n1", "Percent Effect": 45.79}, {"smiles": "O=C1CCCN1c1cccc(N2CCC(NCCc3cscn3)CC2)c1", "Percent Effect": 24.64}, {"smiles": "COC(=O)c1ccc(C(=O)NCC(O)c2cccn2C)cc1", "note": "(stereo not given)", "Percent Effect": 64.24}, {"smiles": "CCN(CC)C(=O)c1ccc(NC(=O)CNc2ccc(Br)cc2F)cc1", "Percent Effect": -14.15}, {"smiles": "O=S(=O)(c1ccccc1)N1CCC2(CCCN2Cc2cccc(F)c2)C1", "note": "(stereo not given)", "Percent Effect": 5.302}, {"smiles": "O=S(=O)(Nc1ccc(N2CCOCC2)cn1)c1cccc(F)c1", "Percent Effect": 37.01}, {"smiles": "Cc1cc(NCc2cccc(C#N)c2)ccc1C(N)=O", "Percent Effect": 38.13}, {"smiles": "c1ccc(CN2CCC(CCNc3ncnc4c3CCNCC4)C2)cc1", "note": "(stereo not given)", "Percent Effect": 21.24}, {"smiles": "CCc1noc(CN(Cc2ccc3c(c2)OCO3)C2CCCC2)n1", "Percent Effect": 1.573}, {"smiles": "Cc1cnn(CC2CCCN2Cc2noc(-c3ccccc3)n2)c1", "note": "(stereo not given)", "Percent Effect": 10.45}, {"smiles": "CCCN(CCO)S(=O)(=O)c1ccc2[nH]c(=O)[nH]c2c1", "Percent Effect": 11.31}, {"smiles": "COC(=O)COn1c(SC(C)C)nc2ccccc2c1=O", "Percent Effect": 75.74}, {"smiles": "CC(=O)NCC1CCN(c2ccnc3ccc(Br)cc23)CC1", "Percent Effect": 9.267}, {"smiles": "CN(C)C(=O)CN1C(=O)CCC12CCN(Cc1ccc(F)cc1)CC2.O=C(O)C(F)(F)F", "Percent Effect": 13.62}, {"smiles": "CCc1cc(N(C)Cc2ccno2)n2nc(C)c(C)c2n1", "Percent Effect": 28.15}, {"smiles": "CCn1nc(C)c(CNC(=O)c2nnc3ccccc3n2)c1C", "Percent Effect": 7.838}, {"smiles": "Cn1ncc2c1NC(=O)CC2c1cc(Cl)ccc1F", "note": "(stereo not given)", "Percent Effect": 13.85}, {"smiles": "CN1CCOC(CNCc2cnc(C(C)(C)C)s2)C1", "note": "(stereo not given)", "Percent Effect": 18.35}, {"smiles": "COCCN1C(=O)CC(N2CCN(c3ccccc3)CC2)C1=O", "note": "(stereo not given)", "Percent Effect": 12.26}, {"smiles": "CCOC(=O)c1c(NC(=O)C2CCN(C(C)=O)CC2)sc(C)c1CC", "Percent Effect": 0.6351}, {"smiles": "Cc1ccc(CN2CCCC2(C(N)=O)c2cnccn2)c(C)c1", "note": "(stereo not given)", "Percent Effect": -1.756}, {"smiles": "Cc1cc2ccccc2n1CCC(=O)N1CCCC2(CC1)CNC(=O)O2", "note": "(stereo not given)", "Percent Effect": -6.951}, {"smiles": "O=S(=O)(c1ccc(F)c(F)c1)n1cc(Cl)cn1", "Percent Effect": -7.033}, {"smiles": "COC(=O)Nc1nc2c(s1)CN(C(=O)NCc1cccs1)CC2", "Percent Effect": 35.61}, {"smiles": "CCc1ccc(C(=O)N2CCC(Nc3ccc(C)nn3)CC2)o1", "Percent Effect": 29.19}, {"smiles": "NC(=O)C1=NC2=NS(=O)(=O)c3ccccc3N2N1Cc1ccccc1Cl", "Percent Effect": 106.2}, {"smiles": "Cc1c[nH]nc1C1CCCN1Cc1ccncc1", "note": "(stereo not given)", "Percent Effect": 14.55}, {"smiles": "CCCOc1ccccc1CCCNc1ncnc2oc(C)nc12", "Percent Effect": 30.24}, {"smiles": "CCNc1ncc(C(=O)NCc2ccc3nsnc3c2)cn1", "Percent Effect": 105.6}, {"smiles": "Cc1ccc(-c2cc(N)c(=O)n(CC(=O)NC3CCCCC3)n2)s1", "Percent Effect": 21.23}, {"smiles": "O=C(NCCN1CCc2ccccc21)c1cc(-c2ccc(O)cc2)n[nH]1", "Percent Effect": 53.46}, {"smiles": "Cc1cc(-c2cnc(NC3CC3)nc2-c2ccoc2)on1", "Percent Effect": -15.23}, {"smiles": "CN(Cc1cccnc1)[C@@H]1CN(c2ccccn2)[C@@H]2CCCO[C@H]12", "Percent Effect": 3.977}, {"smiles": "C[C@@H](O)CNC(=O)c1nc(Cc2c(Cl)cccc2Cl)no1", "Percent Effect": 33.25}, {"smiles": "CCCc1nnc2sc(CC3CN(Cc4ccccc4)CCO3)nn12", "note": "(stereo not given)", "Percent Effect": 22.38}, {"smiles": "Cc1nn(CC(C)C)c(N(C)C)c1CNCc1ccccc1CO", "Percent Effect": 17.46}, {"smiles": "CC(C)c1cc(C(=O)N2CCN(c3ncc4c(n3)CCOC4)CC2)on1", "Percent Effect": -0.8267}, {"smiles": "O=C(O)C(F)(F)F.c1cnc(N2C[C@@H]3COC[C@]3(COCC3CCCC3)C2)nc1", "Percent Effect": 53.05}, {"smiles": "CCc1csc(CNc2nc3c(s2)c(C)nn3C)n1", "Percent Effect": -15.98}, {"smiles": "CC(C)c1nc(N2CCN3CCCC3C2)c2cnn(C)c2n1", "note": "(stereo not given)", "Percent Effect": 62.47}, {"smiles": "CCS(=O)(=O)N1CCCCC1c1nc(CC(C)C)no1", "note": "(stereo not given)", "Percent Effect": 28.4}, {"smiles": "COc1cccc(NC(=O)CN2CCN(S(C)(=O)=O)CC2)c1", "Percent Effect": 13.93}, {"smiles": "COc1ccccc1NC(=O)CC(C)NCCc1sc(C)nc1C", "note": "(stereo not given)", "Percent Effect": 109.1}, {"smiles": "C/N=C1\\c2cc3cc(OC)ccc3n2CCN1Cc1ccccc1.O=C(O)C(F)(F)F", "Percent Effect": 22.23}, {"smiles": "CC(Cc1ccco1)NS(=O)(=O)N1CCCCC1", "note": "(stereo not given)", "Percent Effect": 35.85}, {"smiles": "Cc1nc([C@@H]2C[C@@H]3CCN(C(=O)Cc4cccc(F)c4)C[C@H]3O2)no1", "Percent Effect": 16.61}, {"smiles": "CCN(C(=O)c1ccc2c(c1)OCO2)C1CC(=O)NC1=O", "note": "(stereo not given)", "Percent Effect": -9.897}, {"smiles": "CS(=O)(=O)NCC1CCCN(C(=O)Nc2ccccc2N2CCCC2)C1", "note": "(stereo not given)", "Percent Effect": 12.25}, {"smiles": "CCc1ccc2c(C3CN(C(C)=O)C3)ncn2c1", "Percent Effect": 27.54}, {"smiles": "CN(C)CCn1c(=O)oc2ccc(NC(=O)CSc3ccccc3)cc21", "Percent Effect": 68.34}, {"smiles": "CCn1nnc(NCc2cc(Br)cc(Br)c2OC)n1", "Percent Effect": 31.18}, {"smiles": "O=C(O)c1ccccc1-c1ccc(CN2CC(c3ccncn3)C2)o1", "Percent Effect": 60.18}, {"smiles": "Cc1cc2nccc(C3CCN(C(=O)c4ccccc4F)CC3)n2n1", "Percent Effect": 6.226}, {"smiles": "CC(C)CCN1N=C(C(=O)N2CCCCCC2)S(=O)(=O)c2ccccc21", "Percent Effect": 8.314}, {"smiles": "C=C/C=c1\\c(=C/C)oc2c(NCc3ccccc3)nc(CC)nc12", "Percent Effect": 44.26}, {"smiles": "CC(C)(C)OC(=O)N1CCCc2ccc(NCc3ncc[nH]3)cc21", "Percent Effect": -12.48}, {"smiles": "CCN1CCN(c2nsc(-c3cccnc3)c2C#N)CC1", "Percent Effect": 8.063}, {"smiles": "CCCc1nc(NCCc2ccccc2)c2c(n1)c(C)nn2CC", "Percent Effect": 98.38}, {"smiles": "Cn1nccc1-c1ncc(-c2cc(C(=O)O)n(CC3CC3)c2)cn1", "Percent Effect": -21.93}, {"smiles": "O=C(NCCNc1cc(-n2cccc2)ncn1)c1cccs1", "Percent Effect": 57.48}, {"smiles": "Cc1nc[nH]c1CN1CCCC12CCN(c1nc3ccccc3s1)CC2", "Percent Effect": -4.142}, {"smiles": "CCC(NC(=O)NCC(=O)NC(C)C)c1cc(F)ccc1F", "note": "(stereo not given)", "Percent Effect": 5.032}, {"smiles": "Cc1ccc(-c2noc(C3CCN3C(=O)c3cc[nH]n3)n2)s1", "note": "(stereo not given)", "Percent Effect": 52.32}, {"smiles": "CC(=O)Nc1nc(C2CCN(CC(N)=O)CC2)cs1", "Percent Effect": 1.083}, {"smiles": "COC(=O)COn1c(SCC(=O)OC)nc2ccccc2c1=O", "Percent Effect": 102.5}, {"smiles": "CCN(C(=O)Cc1ccc(NC(=O)NC2CC2)cc1)c1ccccc1", "Percent Effect": -6.305}, {"smiles": "CC(C)c1nc(CNc2ccc(N3CCC(CO)CC3)cn2)cs1", "Percent Effect": 20.33}, {"smiles": "CS(=O)(=O)N1CC(c2ccnc(Nc3ccccn3)n2)C1", "Percent Effect": 3.174}, {"smiles": "Cc1nc(CCNC(=O)NC(C)c2ccc3c(c2)OCCO3)cs1", "note": "(stereo not given)", "Percent Effect": -7.5}, {"smiles": "Cc1cccnc1[C@H](C)Nc1nc(-c2cccnc2)nc2c1CNC2", "Percent Effect": 56.46}, {"smiles": "Cc1ccc(NS(=O)(=O)c2cnn(-c3ccccc3)c2)c(C(=O)O)c1", "Percent Effect": 55.25}, {"smiles": "CCn1ccnc1CN1CCCN(C(=O)COC2CCCC2)CC1", "Percent Effect": -24.49}, {"smiles": "N[C@@H]1CCC[C@@H](Oc2ccc(F)cc2Oc2ccccc2)[C@@H]1O", "Percent Effect": -14.7}, {"smiles": "CN1CCCC1CCNC(=O)c1ccccc1-n1cnc(CN)c1", "note": "(stereo not given)", "Percent Effect": -39.2}, {"smiles": "COc1ccc(C(NCc2ccc(C#N)cc2)C2CC2)cc1.Cl", "note": "(stereo not given)", "Percent Effect": -15.68}, {"smiles": "Cn1ccnc1SCC(=O)NCc1ccc2c(c1)CCC(=O)N2", "Percent Effect": -11.99}, {"smiles": "COc1c(C)cnc(CN2CCCC2c2noc(C)n2)c1C", "note": "(stereo not given)", "Percent Effect": -16.92}, {"smiles": "Cc1nc(N2CCCOC(Cn3cccn3)C2)c2sccc2n1", "note": "(stereo not given)", "Percent Effect": 26.84}, {"smiles": "Cc1nn(CCO)c(C)c1CNC1CCOc2ccccc21.Cl", "note": "(stereo not given)", "Percent Effect": 28.69}, {"smiles": "Clc1cccc(-c2cccc(N3CCC(NC4CCOCC4)CC3)c2)c1", "Percent Effect": 72.63}, {"smiles": "O=C(NCc1cccnc1)c1nc2c(s1)CCCN2C(=O)C1CC1.O=C(O)C(F)(F)F", "Percent Effect": 6.625}, {"smiles": "Cc1ncc(CNC(=O)CCc2cccs2)c(C2CCCN2C)n1", "note": "(stereo not given)", "Percent Effect": -2.251}, {"smiles": "Cc1ccc(CN2CCC3(C2)C(=O)N(CC(C)C)c2ccccc23)s1", "note": "(stereo not given)", "Percent Effect": 50.09}, {"smiles": "CCc1cc(=O)[nH]c(NC2CCN(S(=O)(=O)c3ccccc3)CC2)n1", "Percent Effect": 69.51}, {"smiles": "O=C(CC1=CSC2=NCCCN12)N1CCCCCC1c1ccco1", "note": "(stereo not given)", "Percent Effect": -8.894}, {"smiles": "CCCn1c(C)c(CC(=O)NCC(C)O)c2c1CC(C)(C)CC2=O", "note": "(stereo not given)", "Percent Effect": 21.56}, {"smiles": "O=c1[nH]c2c(-c3ccccn3)nsc2c(=O)n1CC1CCCO1", "note": "(stereo not given)", "Percent Effect": -0.9245}]}]}
